We go through 40 compounds from PubChem BioAssay AID916 (National Center for Advancing Translational Sciences (NCATS), 2007).

Records with an inconclusive call do not appear. Active and inactive are the calls of the source. The call rests on the fitted dose curve; in most records, active means well fitted activation curve with a large enough effect in the signal ratio, with a control signal flat (not every such curve was filed as active); inconclusive means small, poorly fitted or top-dose-only effect, or a change in a side signal; inactive means flat fitted curve, though single readings scatter; the % refers to the signal ratio.

This assay can be described thus: Confirmation Concentration-Response Assay for Cell signaling CRE-BLA (Fsk stim). To be noted: CHO CRE-bla reporter (cAMP response element driving beta-lactamase), NKH477 EC10 stim, FRET ratio; series mostly up to 38.3 µM; activation: at the top concentration. The source says: NIH Molecular Libraries Screening Centers Network [MLSCN] NIH Chemical Genomics Center [NCGC] MLSCN Grant: 1X01MH079867-01 Assay Provider: Marshall W. Nirenberg, U.S. National Heart, Lung and Blood Institute CRE beta-lactamase Assay Overview Memories persist for different lengths of time, from seconds or minutes to a lifetime. There are two kinds of memory: short-term memory (STM) and long-term memory (LTM). STM lasts for minutes to hours, which maybe mediated by modifications of molecules involved in synaptic functions. LTM lasts for days or longer, and may be due to the formation of new synapses or restructuring of existing synapses. LTM, but not STM, requires gene transcription and synthesis of proteins. CREB (cyclic-AMP Responsive Element Binding Protein) is one of the candidates plays an important role for enhancement of some types of LTM. CREB, a family of transcription factors, regulates the transcription of genes containing cAMP Responsive Elements (CRE). CRE is a nucleotide sequence often found in the promoter regions of genes that are binding sites for CREB. Using a beta-lactamase reporter-gene under control of cAMP responsive element, a cell-based assay [CellSensor(TM) CRE-bla CHO developed by Invitrogen Corp.] was used to measure forskolin-induced signaling. The selected compounds were measured for their ability to modulate positively the action of EC10 NKH 477, a water soluble forskolin, on reporter gene activity. Compounds were screened in a titration series in 1536-well format. Positive modulators were identified based on the AC50 values derived from the screening data.
NCGC Assay Protocol Summary 2000 cells/5uL in Opti-MEM medium containing 0.5% dialyzed FBS, 0.1 mM NEAA, 1 mM sodium pyruvate and 10 mM HEPES was dispensed into 1536-well plates and cells were cultured at 37 degrees Celsius overnight. Next day 23 nL of compounds or DMSO were delivered to each well using a pin tool, and 1uL of EC10 level of NKH 477, or EC100 level of IBMX, a PDE inhibitor, in the present of NKH 477, or assay medium was added. And then the plates were incubated at 37 degrees Celsius for 3 hours. 1 uL of CCF4-dye mixture was added to each well. After incubated at room temperature for 2 hours the plates were measured on an EnVision plate reader at Excitation 405nm, Emission1=460nm and Emission 2=530nm. The %Activity was determined from the ratio of 460nm/530nm. Keywords: NIH Roadmap, MLSCN, MLSMR, qHTS, NCGC, CRE, beta-lactamase reporter-gene assay.
Consider `CCN(C(=O)c1cn(C)c(=O)c2cc(OC)c(OC)cc12)c1cc(OC)ccc1OC`, for which the “activation” value is 28.8% (inactive).
Take `CCN(CC)c1nc2ccccc2n2cnnc12`: the Potency is 15.8 µM (active).
As for `Fc1ccc(C2=Nn3c(Cc4ccccc4)nnc3SC2)cc1`, the “activation” value was 12.1% (inactive).
Regarding `O=C(Nc1ccccc1O)c1cc(S(=O)(=O)N2CCOCC2)ccc1Cl`, the “activation” value is 1.88% (inactive).
Take `O=S(=O)(Nc1cccc(-c2nc3cccnc3s2)c1)c1ccc2c(c1)OCCO2`: the Potency was 10 µM (active).
Take `CCCN(CCC)CCNC(=O)c1cc2c(=O)n(C)c3ccccc3c2n1C`: the “activation” value is 6.98% (inactive).
Take `Cc1cc(-c2nnc3n2N=C(c2ccc(-c4ccccc4)cc2)CS3)n[nH]1`: the Potency is 12.6 µM (active).
As for `COc1ccc(/C(O)=C(\C#N)c2nc3ccccc3n2C)cc1OC`, the Potency is 15.8 µM (active).
Take `COc1cc(C2NC(=O)NC(C)=C2C(=O)OC(C)(C)C)ccc1OCC(N)=O` (stereo not given): the “activation” value was -1.41% (inactive).
Still for that read-out and setting: the figure for `Cc1cc(C)n(-c2nc(Nc3ccccc3)nc(-n3nc(C)cc3C)n2)n1` is 18.6% (inactive).
For `CSc1nc2ccc(Nc3nc(N4CCOCC4)nc(N4CCOCC4)n3)cc2s1`, the Potency was 12.6 µM (active).
As to `Cc1nn(-c2ccccc2)c2sc(C(=O)N(CC(=O)NC(C)(C)C)Cc3ccco3)cc12`, the Potency is 7.94 µM (active).
In the case of `CC[C@]1(O)C[C@@H]2CN(CCc3c([nH]c4ccccc34)[C@](C(=O)OC)(c3cc4c(cc3OC)N(C=O)[C@H]3[C@@](O)(C(=O)OC)[C@H](C(=O)OC)[C@@]5(CC)C=CCN6CC[C@]43[C@H]65)C2)C1`, the Potency is 0.501 µM (active).
As to `O=C(c1cc(S(=O)(=O)N2CCOCC2)ccc1F)N1CCCc2ccccc21`, the “activation” value was -11.2% (inactive).
As to `CC[C@]1(O)C[C@@H]2CN(CCc3c([nH]c4ccccc34)[C@](C(=O)OC)(c3cc4c(cc3OC)N(C)[C@H]3[C@](O)(C(=O)OC)[C@@H](C(=O)OC)[C@@]5(CC)C=CCN6CC[C@@]43[C@@H]65)C2)C1`, the Potency was 0.0631 µM (active).
With `CN(C)c1nc(N(C)C)nc(N(C)C)n1`, the “activation” value is 8.09% (inactive).
For the compound `CCCCCOC(=O)c1[nH]c2c(c1C)C(=O)CC(c1ccco1)C2` (stereo not given), the Potency was 0.251 µM (active).
Take `Cn1c(/C(C#N)=C/Nc2ccccn2)nc2ccccc21`: the “activation” value was 17.8% (inactive).
Regarding `CC1CCc2c(sc3nc(C4CC4)nc(SCC(=O)NCc4ccco4)c23)C1` (stereo not given), the “activation” value is 17.7% (inactive).
Turning to `CCOC(=O)c1ccccc1NC(=O)c1cc(S(=O)(=O)N2CCOCC2)ccc1F`, the Potency was 12.6 µM (active).
As for `CCOC(=O)C1=C(CN2CCC(C)CC2)NC(=O)NC1c1ccc(Cl)cc1` (stereo not given), the Potency was 12.6 µM (active).
Turning to `Cc1sc2nc(SCc3nc4ccccc4[nH]3)n(Cc3ccco3)c(=O)c2c1C`, the Potency was 1.26 µM (active).
In the case of `CCc1nc(Nc2ccc3nccnc3c2)c2oc3ccccc3c2n1`, the Potency was 1.58 µM (active).
In the case of `Cc1cc(Nc2ccc3ccccc3c2)n2ncnc2n1`, the “activation” value is 8.92% (inactive).
As to `COC(=O)c1ccc(CSc2ccc3nnc(-c4cccc(F)c4)n3n2)o1`, the Potency was 15.8 µM (active).
Turning to `CCc1nc(SCC(=O)N2CCc3ccccc32)c2oc3ccccc3c2n1`, the Potency was 10 µM (active).
Turning to `COc1ccc(CCNC(=O)CSc2nc(C)nc3c2oc2ccccc23)cc1OC`, the Potency was 12.6 µM (active).
For `CC1(C)Cc2c(sc3nc(SCC#N)n(C4CCCCC4)c(=O)c23)CO1`, the Potency was 20 µM (active).
Consider `O=c1[nH]c(SCc2ccccc2Cl)nc2c1cnn2-c1ccccc1`, for which the Potency was 3.98 µM (active).
Turning to `Cc1cc(C)nc(N2CCN(c3nc(C)nc4c3oc3ccccc34)CC2)n1`, the “activation” value was 16.2% (inactive).
With `CN1C(=O)NC(c2ccccc2)C2=C1CN(Cc1ccccc1)C2=O` (stereo not given), the “activation” value is -8.37% (inactive).
Take `CCc1nc2nc(C)cc(Nc3cccc(C(F)(F)F)c3)n2n1`: the Potency is 7.94 µM (active).
On to `CCCN(CCC)c1nc2ccccc2n2c(C)nnc12`, for which the Potency was 12.6 µM (active).
Consider `CCOc1ccc(C2c3c(oc4ccccc4c3=O)C(=O)N2c2ccc(C)cn2)cc1OC` (stereo not given), for which the Potency was 15.8 µM (active).
Consider `Cn1c(/C(C#N)=C/C2CC=CCC2)nc2ccccc21` (stereo not given), for which the “activation” value is 4.69% (inactive).
As for `COc1cc(-c2cc(=O)c3ccccc3o2)ccc1O`, the Potency was 15.8 µM (active).
Still for that read-out and setting: the figure for `COC(=O)c1ccc(CSc2nc3c(cnn3-c3ccc(F)cc3)c(=O)[nH]2)o1` is 15.8 µM (active); for `CCCN(C#N)c1nc(NCC)nc(NC(C)C)n1` it is 12.6 µM (active).
As to `Fc1ccc(CSc2ncnc3c2oc2ccccc23)cc1`, the Potency is 10 µM (active).
Turning to `Cc1ccc(Nc2c3c(nc4ncnn24)CCC3)cc1`, the “activation” value is 17.4% (inactive).
